The text below walks through data of PubChem BioAssay AID1566 (Sanford-Burnham Center for Chemical Genomics, 2009).

As a reminder, the inhibition is the drop in the measured response relative to a control, in per cent.

Values joined by “and” are separate entries in the source; they are usually repeats but may differ in a detail not shown here. Equal entries are not always repeated. Among all 290,000 compounds or so, about 1,800 (0.62%) were called active. Cut-off read from the data, not from the text of the source: active = inhibition above about 50%; inactive = the rest. Many of the other results were omitted from the sample, so actives are more common in it than they were.

The nature of the assay: NOD2 signaling inhibitors, cell-based, luminescence, uHTS, HEK293 (AID 1566). The following applies: HEK293 NOD2/NF-kB luciferase reporter, at 4 µM, active compounds read high.
As for `CCCc1nc2ccccc2c(=O)n1CCc1ccccc1`, the inhibition was -5.9% (inactive).

On to `CCC(C)[C@H](NC(=O)C1CC(=O)N(c2ccc(OC)cc2)C1)C(=O)N1CCCCC1` (some centres undefined), for which the inhibition was 12.9% (inactive).

For `Cc1cc(C)c2c(N)c(C(=O)NN)sc2n1`, the inhibition is 0.7% (inactive).

With `Oc1ccc(Br)cc1CNc1ccccn1`, the inhibition is -10.8% (inactive).

With `COc1ccc(-c2cnc(N)nc2-c2ccc(OCc3ccccc3)cc2O)cc1`, the inhibition was -4.2% (inactive).

As for `COc1cc2ncnc(NCc3ccco3)c2cc1OC`, the inhibition was -78.1% (inactive).

For `c1ccc(-n2ncc3c(N4CCCCC4)ncnc32)cc1`, the inhibition was -32.5% (inactive).

As to `CCN(CC)c1ccc2cc(C(N)=O)c(=O)oc2c1`, the inhibition was -17.6% (inactive).

Take `CN(c1cc(=O)n2ccccc2n1)C1CCCCC1`: the inhibition is -19.5% (inactive).

In the case of `CCN1CCN(c2ncnc3sc(C)c(-c4ccccc4)c23)CC1`, the inhibition is 35.6% (inactive).

Take `CCC(=O)C1CCCN(C(=O)c2ccc3nc(-c4cccc(OC)c4)oc3c2)C1` (centres undefined): the inhibition was -51.5% (inactive).

`Cc1nnc(SCC(=O)Nc2cccc([N+](=O)[O-])c2)n1CC1CCCO1` (centres undefined): the inhibition was 2.2% (inactive).

For `CC(NCCS(=O)(=O)c1ccc(Cl)cc1)c1cccc(Cl)c1` (centres undefined), the inhibition was 54.1% (active).

For `CN1CCc2nc(NC(=O)COc3ccc4ccccc4c3)sc2C1`, the inhibition is -39.7% (inactive).

Regarding `O=C(O)COc1ccccc1/C=N/n1c(C2CCCCC2)n[nH]c1=S`, the inhibition was 17.3% (inactive).

For the molecule `CCOc1ccccc1N(CC(=O)NCC1CCCO1)C(=O)CNS(=O)(=O)c1ccccc1` (centres undefined), the inhibition was -15.5% (inactive).

Consider `COCCSc1nnc(NC(=O)C2CC(=O)N(CCc3ccc(F)cc3)C2)s1` (centres undefined), for which the inhibition is 16.7% (inactive).

With `CCOc1ccc(N(C)c2ccc(/C=C3/SC(=S)NC3=O)cc2)cc1`, the inhibition is -2.9% (inactive).

As to `COc1cc(C(=O)Nc2scc(-c3ccccc3)c2C(=O)O)cc(OC)c1OC`, the inhibition was 13.6% (inactive).

Take `CC1CC(C)CN(c2ncnc3c2cnn3-c2ccc(Cl)cc2)C1` (centres undefined): the inhibition was 27.7% (inactive).

With `O=C(O)c1ccccc1C(=O)c1ccc(Cl)cc1`, the inhibition was 1% (inactive).

As to `COc1ccc(C(CC(=O)N2CCCC2)C(C)C)cc1` (centres undefined), the inhibition is -6.1% (inactive).

In the case of `CCN(CC)S(=O)(=O)c1cccc(C(=O)Nc2nnc(C)s2)c1`, the inhibition was 10.5% (inactive).

With `O=C(O)c1ccc(-n2c(/C=C/c3ccccc3)nc3ccccc3c2=O)cc1`, the inhibition is -19.9% (inactive).

With `COc1ccc(OC)c(N2C(=O)CC(C(C)c3ccccc3)C2=O)c1` (centres undefined), the inhibition is 9.7% (inactive).

For the molecule `CC(Sc1nnc(N)s1)C(=O)Nc1nccs1` (centres undefined), the inhibition was -1.1% (inactive).

For the molecule `CC(=C/c1ccccc1)/C=N/Nc1nc(N2CCOCC2)nc(N2CCOCC2)n1`, the inhibition was -9.3% (inactive).

Turning to `O=C(Nc1ccc(N2CCN(C(=O)c3ccccc3)CC2)cc1)c1ccc2c(c1)OCCO2`, the inhibition was 38.7% (inactive).

For the molecule `Cc1ccc(CN2CCCN(C)CC2)c(C)c1`, the inhibition was -3.4% (inactive).

As to `Cc1ccc2[nH]c3c(NCc4ccccc4)ncnc3c2c1`, the inhibition was 39.4% (inactive).

For the molecule `O=C(N/N=C/c1cc([N+](=O)[O-])ccc1O)NC12CC3CC(CC(C3)C1)C2`, the inhibition was 64% (active).

As to `COc1cc(/C=C2/CC/C(=C/c3ccc(O)c(OC)c3)C2=O)ccc1O`, the inhibition was -69.1% (inactive).

As to `Cn1c(Sc2ccccc2Cl)c(C=O)c2ccccc21`, the inhibition is 36.9% (inactive).

Turning to `COc1cc(CC(=O)NCC2CCCCC2)cc(OC)c1OC`, the inhibition was -1.9% (inactive).

Regarding `Cc1csc(N/N=C/c2ccccn2)n1`, the inhibition is -60.9% (inactive).

Consider `COc1ccc(CCNC(=O)c2ccc3ccccc3n2)cc1OC`, for which the inhibition is 6.9% (inactive).

For `COc1ccc(/C(N)=N/OC(=O)c2cccc([N+](=O)[O-])c2C)cc1OC`, the inhibition was -8.3% (inactive).

As to `O=C1c2[nH]nc(-c3ccccc3O)c2C(c2cccc(O)c2)N1Cc1ccco1` (centres undefined), the inhibition is 24.7% (inactive).

Take `C=CCn1c(-c2cccn(Cc3ccc(Cl)cc3)c2=O)n[nH]c1=S`: the inhibition was 50.3% (active).

`Cc1ccsc1/C=N/NC(=O)C1CC(=O)N(c2ccc(F)cc2)C1` (centres undefined): the inhibition was 16.6% (inactive).

For `COc1ccc(O)c(-c2[nH]ncc2C(=O)c2cccc(C)c2)c1`, the inhibition was 9.9% (inactive).

In the case of `CCOC(=O)CC1C(=O)NCCN1c1nc2c(C)cccn2c(=O)c1/C=C1\SC(=S)N(CC(C)C)C1=O` (centres undefined), the inhibition was 51.8% (active).

Regarding `Cc1cc(C(=O)CN2CCCCC2)c(C)n1-c1ccc(F)cc1`, the inhibition was -23.5% (inactive).

Consider `CCn1c(=O)n(CC)c2cc(S(=O)(=O)N3CCCCC3)c(C)cc21`, for which the inhibition was -12.1% (inactive).

As to `CN(C)S(=O)(=O)c1ccc(C(=O)Nc2cc3c(cc2C(=O)O)OCCCO3)cc1`, the inhibition was 4% (inactive).

Turning to `Cc1cc(C(=O)CN2C(=O)C3CC=CCC3C2=O)c(C)n1-c1ccccc1` (centres undefined), the inhibition is -109% (inactive).

As for `O=C1C=C(c2cccs2)C[C@H](c2ccccc2)[C@H]1n1nnc([N+](=O)[O-])n1`, the inhibition was 21.7% (inactive).

On to `OCCC1CN(Cc2cccn2-c2ccccn2)CCN1C1CCCCC1` (centres undefined), for which the inhibition is -19.4% (inactive).

Turning to `O=C(CN1CCOCC1)N1CCc2ccccc2C(c2ccccc2)C1` (centres undefined), the inhibition is 17% (inactive).

Regarding `COc1ccc(-c2cnn3cc(-c4cccc(Cl)c4)cnc23)cc1`, the inhibition is -3.7% (inactive).

In the case of `COCCNC(=O)C1CC(c2ccc([N+](=O)[O-])cc2)=NO1` (centres undefined), the inhibition was 21% (inactive).

As to `CNC(=O)C(=O)NCC1OCCN1S(=O)(=O)c1ccc(OC)c(OC)c1` (centres undefined), the inhibition is -11.3% (inactive).

On to `FC(F)(F)c1cc(-c2ccccc2)nc2ncnn12`, for which the inhibition is -1.1% (inactive).

Regarding `COc1cc(SC)ccc1C(=O)Nc1nc(C)cs1`, the inhibition was 72.2% (active).

On to `CCc1c(C)sc(NC(=O)c2cc(-c3ccc(O)cc3)on2)c1C#N`, for which the inhibition was 50.7% (active).

In the case of `Cc1cc(C)n2nc(SCC(=O)c3ccccc3)nc2n1`, the inhibition is -15.3% (inactive).

As for `COCc1cc(C)nc(SCC(=O)Nc2ccc(N3CCOCC3)cc2)c1C#N`, the inhibition is 5% (inactive).

As to `Nc1ncnc2c1ncn2Cc1ccccc1`, the inhibition was 6.4% (inactive).

In the case of `Cc1cc(C)cc(-n2ncc3c2CCCC3NC(=O)C2(C(N)=O)CC2)c1` (centres undefined), the inhibition was 7.2% (inactive).

As to `CCOC(=O)c1ccc(NC(=O)c2ccc(NC(=O)C3CCCO3)cc2)cc1` (centres undefined), the inhibition was 51.3% (active).

Turning to `N/C(=N\c1nc(CSc2ccc(Cl)cc2)cc(=O)[nH]1)Nc1ccccc1C(F)(F)F`, the inhibition was 2.8% (inactive).

With `COc1ccccc1OCc1nnc(SCC(=O)N2CCCC2)o1`, the inhibition was 4.2% (inactive).

`CCOc1ccccc1C(=O)NC(C(=O)NCc1ccccc1OC)C(C)C` (centres undefined): the inhibition is 2.5% (inactive).

As to `N#Cc1ccccc1COc1ccc(/C=C/C(=O)O)cc1`, the inhibition was 64.4% (active).

For `CCn1cc(CNC(=O)c2ccc3nc(Cc4ccccc4F)oc3c2)cn1`, the inhibition is 24.7% (inactive).

Consider `COc1ccc(-n2c(C)cc(C(=O)COc3ccc(C)nc3[N+](=O)[O-])c2C)cc1`, for which the inhibition is -5.4% (inactive).

With `CCOc1cc2c3c(c1)C(C)CC(C)(C)N3C(=O)C2=O` (centres undefined), the inhibition was 10% (inactive).

For `CCSC1=C(C#N)C2(CCCCC2)C(C#N)C(=O)N1` (centres undefined), the inhibition is 10.3% (inactive).

For `COc1ccccc1Cn1c(=S)[nH]c2cc(C(=O)NCCN(C)C)ccc2c1=O`, the inhibition was 20.6% (inactive).

For the molecule `O=C(c1ccc(Cl)cc1)N1CCCCC(Sc2nnc(-c3ccc4c(c3)OCO4)o2)C1=O` (centres undefined), the inhibition is 29.1% (inactive).

For `Cc1cc2c(c(=O)o1)C(C(C)C)C(C#N)=C(N)O2` (centres undefined), the inhibition is 6.9% (inactive).

Regarding `COc1ccc(O)c(-c2[nH]ncc2C(=O)c2ccccc2C)c1`, the inhibition was 5.8% (inactive).

Regarding `CCN(CC)C(=O)CNc1ccc(C(F)(F)F)cc1[N+](=O)[O-]`, the inhibition is 4.7% (inactive).

On to `CN(C)CCNC(=O)c1cc2cc(Br)ccc2oc1=O`, for which the inhibition was -0.6% (inactive).

As for `CCOC(=O)/C(C#N)=C1/SC(CC)C(=O)N1c1ccc(Br)cc1` (centres undefined), the inhibition was -8.1% (inactive).

`CC(C)(C)C(=O)Nc1cc2nn(-c3ccccc3)nc2cc1Cl`: the inhibition was 76.2% (active).

As for `O=C(COc1ccccc1)Nc1cc(C(F)(F)F)ccc1N1CCCC1`, the inhibition is 24.5% (inactive).

As for `c1ccc(-c2nc(-c3ccccn3)no2)cc1`, the inhibition is 20.1% (inactive).

On to `S=c1[nH]nc(-c2ccc(Cl)cc2)n1/N=C/c1cccs1`, for which the inhibition was -8.1% (inactive).

Consider `CCN=C1NN=C(c2cc(C)n(Cc3ccco3)c2C)CS1`, for which the inhibition is 82.2% (active).

As for `CCN(CC)C(=O)c1ccc2c(=O)n(Cc3cccc(Br)c3)c(=S)[nH]c2c1`, the inhibition was 58.7% (active).

On to `CCC(CC)c1nnc(NC(=O)C2CC(=O)N(C3CCCC3)C2)s1` (centres undefined), for which the inhibition is 8% (inactive).

For the molecule `O=c1c2ccccc2cnn1CCOc1cccc(Br)c1`, the inhibition is -63.9% (inactive).

Regarding `CC1(C)N=C(N)N=C(N)N1c1ccc(Oc2ccc(Cl)cc2)c(Cl)c1`, the inhibition is 58.7% (active).

As to `CN=c1scc(-c2ccccc2F)n1/N=C/c1ccc[nH]1`, the inhibition was 90.4% (active).

As to `Cc1cc(C(=O)Nc2cccc(/C=C/C(=O)O)c2)c(C)o1`, the inhibition was 5.6% (inactive).

Regarding `O=C(Nc1ccc2cn[nH]c2c1)c1ccc(Cl)c(S(=O)(=O)N2CCOCC2)c1`, the inhibition is -3.7% (inactive).

On to `Cc1csc2c(NC3CCN(Cc4ccccc4)CC3)ncnc12`, for which the inhibition was 34.1% (inactive).

In the case of `Cc1nc2ccc(NC(=O)c3ccc(Cl)c(S(=O)(=O)N(C)c4ccccc4)c3)cc2s1`, the inhibition was 38.6% (inactive).

With `C=C(C)COc1ccc2c(C)c(CC(=O)N3C[C@H]4C[C@@H](C3)c3cccc(=O)n3C4)c(=O)oc2c1C`, the inhibition is 51.9% (active).

In the case of `Clc1ccc2c(NCc3ccco3)ncnc2c1`, the inhibition is 18.8% (inactive).

Consider `O=C(O)CSc1nc2ccccc2s1`, for which the inhibition is 0.2% (inactive) and -11.4% (inactive).

As to `COC(=O)c1sccc1NC(=O)CSc1ccccc1NS(=O)(=O)c1ccc(Cl)cc1`, the inhibition is 28.6% (inactive).

`CCOC(=O)Cc1ccc(NC(=O)c2ccc([N+](=O)[O-])cc2)cc1`: the inhibition was -1.9% (inactive).

For `CCN(CC)c1ccc2cc(NC(=O)CCC(=O)O)c(=O)oc2c1`, the inhibition is 57.1% (active).

For `Nc1ccc(-c2nc3ccc(N)cc3[nH]2)cc1`, the inhibition was -7% (inactive).

Consider `Cc1ccc(NC(=O)N2CCCC2C(=O)Nc2ccc3c(c2)OCCO3)cc1` (centres undefined), for which the inhibition was -15.1% (inactive).

Turning to `Cc1cc(C(=O)COC(=O)c2cccnc2Cl)c(C)n1CC1CCCO1` (centres undefined), the inhibition was 55.8% (active).

Turning to `O=c1c2ccccc2c(C=Nc2ccc(S(=O)(=O)N3CCCCC3)cc2)c(O)n1-c1ccc(Cl)cn1`, the inhibition is -6.9% (inactive).
